In PubChem BioAssay (EPA / NIEHS):
More than one record can exist for a structure, and the calls need not agree. Calls of active or inactive are those of the source. Rule for the calls: active = hit-call score of the fitted dose curve at least 0.9, where 1 is the maximum; inactive = score below 0.9.

Read-out: Thrombomodulin, THBD (gene 7056)
Test: BSK_LPS_Thrombomodulin: BioMAP Diversity Plus: LPS Assay for Thrombomodulin Biomarker Activity (AID 2284296)
Conditions: primary human HUVEC with PBMC
Protocol: BSK_LPS is a cell-based, multiplexed-readout assay that uses umbilical vein endothelium and peripheral blood mononuclear cells, a human vascular primary cell co-culture, with measurements taken at 24 hours after chemical dosing in a 96-well plate.BSK_LPS_Thrombomodulin is an assay component measured in the BSK_LPS assay. It measures Thrombomodulin antibody related to regulation of gene expression using ELISA technology.Data from the assay component BSK_LPS_Thrombodulin was analyzed at the endpoint, BSK_LPS_Thrombomodulin, in the positive analysis fitting direction relative to DMSO as the negative control and baseline of activity. Using a type of binding reporter, gain or loss-of-signal activity can be used to understand protein changes. To generalize the intended target to other relatable targets, this assay endpoint is annotated to the 'gpcr' intended target family, where the subfamily is 'rhodopsin-like receptor'.
The levels of cell surface (or secreted, indicated by the prefix "s") biomarker endpoints were measured by ELISA. Overt cytotoxicity to cells in confluent adherent cultures (all systems other than the BT system) was assessed by measuring total protein levels using sulforhodamine B (SRB) staining in parallel cultures at the time of biomarker measurements, indicated as SRB endpoints. For proliferation assays for adherent cell types, individual cell types are cultured at sub-confluence and relative cell numbers quantified by SRB staining at time points optimized for each system (48 h: 3C and CASM3C systems; 72 h: BT and HDF3CGF systems; 96 h: SAg system). SRB was performed by staining cells with 0.1% SRB after fixation with 10% TCA and reading wells at 560 nm.Viability and proliferation of PBMC (T cells) was quantified by Alamar Blue reduction for the SAg and BT systems. For PBMC viability (referred to as PBMC Cytotoxicity within the assay endpoint names), cells were plated (75,000/well in a 96-well plate) and then chemical samples added for 1 h before addition of activators, SEB and TSST-1 (20 ng/mL final concentration each). Cells were incubated for 90 h. Then, Alamar Blue (20 uL/well) (Invitrogen, Cat DAL1100) was added for 6 h, and the plates were read with a fluorescence microplate reader at 546/580 nm (excitation/emission). For PBMC proliferation, cells were plated and activated as above but incubated for only 16 h prior to addition of Alamar Blue. Plates were read after 6 h.

**Q.** With CC(C)CCCC(C)(C)O as the compound, how does the outcome read?
**A.** The outcome was “inactive”.

**Q.** CCCCN(CCO)CCO was tested. Which outcome did it give?
**A.** The outcome was “inactive”.

**Q.** CCn1cc(C(=O)O)c(=O)c2ccc(C)nc21 was tested. Which outcome did it give?
**A.** The outcome was “inactive”.

**Q.** O=C(O)C(F)(F)OC(F)(F)C(F)(F)OC(F)(F)C(F)(F)C(F)(F)C(F)(F)F was tested. Which outcome did it give?
**A.** The outcome was “inactive”.

**Q.** For O=C(O)C(F)(F)C(F)(F)C(F)(F)C(F)(F)C(F)(F)C(F)(F)C(F)(F)C(F)F, which outcome is on record?
**A.** Its outcome is “inactive”.

**Q.** CCCO[Si](OCCC)(OCCC)OCCC was tested. Which outcome did it give?
**A.** The outcome was “inactive”.

**Q.** Which outcome does the source give for CC(C)(CO)CO here?
**A.** The outcome was “inactive”.

**Q.** With O=S(=O)(O)C(F)(F)C(F)(F)OC(F)(F)C(F)(F)F as the compound, how does the outcome read?
**A.** The outcome was “inactive”.

**Q.** c1ccc(OCCOc2ccccc2)cc1 was tested. Which outcome did it give?
**A.** The outcome was “inactive”.

**Q.** And the AC50?
**A.** Its AC50 is 12.3 µM (active).

**Q.** With C=C(F)C(=O)OC(C(F)(F)F)C(F)(F)F as the compound, how does the outcome read?
**A.** The outcome was “inactive”.

**Q.** With C=C(C)C(=O)OCCC(F)(F)C(F)(F)C(F)(F)C(F)(F)C(F)(F)C(F)(F)C(F)(F)C(F)(F)F as the compound, how does the outcome read?
**A.** Its outcome is “inactive”.

**Q.** With OCC(F)(OC(F)(F)C(F)(OC(F)(F)C(F)(F)C(F)(F)F)C(F)(F)F)C(F)(F)F (centres undefined) as the compound, how does the outcome read?
**A.** The outcome was “inactive”.

**Q.** With CC(=O)c1ccc(C)cc1 as the compound, how does the outcome read?
**A.** Its outcome is “inactive”.
